The nature of assay [1]: Nuclear factor erythroid 2-related factor 2/antioxidant responsive element (Nrf2/ARE) small molecule agonists: qHTS cell viability counter screen in human keratinocytes (AID 1919968; active means well fitted curve in the direction sought with a large enough effect in the repeat runs; an effect the other way counts as inactive or inconclusive; further: nearly all actives have a fitted effect of over 55% in size). A digest of the protocol: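 Parallel cytotoxicity read: KeratinoSens HaCaT cells, compound treatment 23 h, viability by CellTiter-Fluor fluorescence 1 h post-reagent.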
On the technique in general: Quantitative high-throughput screening tests each substance at several concentrations.

The nature of assay [2]: Nuclear factor erythroid 2-related factor 2/antioxidant responsive element (Nrf2/ARE) small molecule agonists: luciferase reporter gene qHTS assay in human keratinocytes (AID 1919969). Further: nearly all actives have a fitted effect of over 35% in size. For orientation: In a reporter assay the amount or activity of a reporter protein is the signal.
For assay [3], the target named is Gonadotropin-releasing hormone receptor (Homo sapiens) (UniProt P30968). Nature of the assay: Human gonadotropin-releasing hormone receptor (GnRHR) small molecule agonists, calcium flux assay in GnRHR-HEK293 cells (AID 1920063). Further: nearly all actives have a fitted effect of over 35% in size. Summed up:
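Calcium flux, agonist mode, human GnRHR stably integrated in HEK293; dye 1 h at 37 C before compound; Ex/Em=480/540 kinetic read, 3 min; 15 concentrations, triplicate.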
On the technique in general: Calcium assays in cells follow changes in intracellular calcium, usually with a dye or a luminescent sensor.

Assay [4] concerns the target KiSS-1 receptor (Homo sapiens) (UniProt Q969F8). Nature of the assay: Human kisspeptin (KISS1R) small molecule agonists, calcium flux assay in KISS1R-HEK293 cells (AID 1920064; active means well fitted curve in the direction sought with a large enough effect in the repeat runs; an effect the other way counts as inactive or inconclusive). Summed up:
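Triplicate 15-concentration series were applied to dye-loaded human KISS1R HEK293 cells, and agonist-evoked calcium fluorescence was captured for 3 min.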

Assay [5] is described as follows: G protein-coupled receptor (GPCR) small molecule agonists, calcium flux assay: HEK293 wild type cell line counter screen (AID 1920065). Summed up:
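Non-specific calcium responders were flagged by adding DMSO-dissolved compounds to dye-loaded cells and reading 480/540 nm fluorescence each second for 3 min; ATP served as positive control.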

Assay [6] can be described thus: p53 small molecule agonists, cell-based qHTS assay with human liver microsomes (AID 1963577). Summed up:
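Fluorescence of the beta-lactamase reporter in p53RE-bla cells, detected with LiveBLAzer substrate (2 h, room temperature, dark), served as the read-out after 16 h compound exposure at 37 C with human liver microsomes and NADPH, each 0.5 mg/mL final.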

The nature of assay [7]: p53 small molecule agonists, cell-based qHTS assay with rat liver microsomes (AID 1963578). Summed up:
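Cells carrying a p53 response element–beta-lactamase reporter were plated and rested 5 h, then dosed with compound in DMSO plus rat liver microsomes and NADPH, each at 0.5 mg/mL final. After 16 h at 37 C, LiveBLAzer substrate was added for 2 h.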

Assay [8] is described as follows: p53 small molecule agonists, cell-based qHTS assay with human liver microsomes: qHTS cell viability counter screen (AID 1963579). Further: nearly all actives have a fitted effect of over 45% in size. A digest of the protocol:
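Cytotoxicity counter screen: p53RE-bla, 4,000 cells/well; 5 h settle, 37 C/5% CO2; cpd + HLM 0.5 mg/mL + NADPH 0.5 mg/mL (final); 16 h, 37 C; CellTiter-Glo, 30 min RT, luminescence.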

A short description of assay [9]: p53 small molecule agonists, cell-based qHTS assay: qHTS cell viability counter screen (AID 1963581). Further: nearly all actives have a fitted effect of over 45% in size. A digest of the protocol:
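Multiplexed with the reporter read, a CellTiter-Glo step (30 min, room temperature) gauges ATP-based viability of HCT-116 p53RE-bla cells after 16 h compound incubation at 37 C.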

Assay [10] in a line: p53 small molecule agonists, cell-based qHTS assay (AID 1963582; active means well fitted activation curve with a large enough effect in the signal ratio in the repeat runs, not every such curve was filed as active; the % refers to the signal ratio). A digest of the protocol: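 Beta-lactamase reporter cells (p53RE-bla) treated with compounds for 16 h at 37 C; FRET substrate, 2 h, room temperature; fluorescence intensity.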
The target of assay [11] is 5-hydroxytryptamine receptor 2A (Homo sapiens) (UniProt P28223). Nature of the assay: 5-hydroxytryptamine receptor 2A (HTR2A) small molecule antagonists, cell-based qHTS assay (AID 1963586). Further: nearly all actives have a fitted effect of over 45% in size. A digest of the protocol:
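CHO cells stably expressing human HTR2A were plated for 18 h at 37 C, then loaded with calcium dye for 1 h. Compounds were preincubated 5 min at room temperature before DOI (4 nM solution) was added. Kinetic fluorescence was read for 3 min.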

For assay [12] the target is unchanged. Nature of the assay: 5-hydroxytryptamine receptor 2A (HTR2A) small molecule agonists, cell-based qHTS assay (AID 1963587). Further: nearly all actives have a fitted effect of over 30% in size. Summed up: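 Kinetic calcium-flux fluorescence (2 min, 1 sec intervals) after compound addition in agonist mode. HTR2A-CHO cells were cultured 18 h, then dye-loaded 1 h at 37 C.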
The target in assay [13] is Muscarinic acetylcholine receptor M1 (Homo sapiens) (UniProt P11229). Nature of the assay: Cholinergic receptor muscarinic 1 (CHRM1) small molecule antagonists, cell-based qHTS assay (AID 1963588). Further: nearly all actives have a fitted effect of over 40% in size. Further: potency means the concentration at half of the fitted maximal effect. Summed up: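 Compounds were tested at 15 concentrations in three independent runs. Dye-loaded CHRM1-CHO cells were exposed 5 min at room temperature before stimulation by acetylcholine added at 50nM. Intracellular calcium was read kinetically on FDSS for 3 min.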

For assay [14] the target is unchanged. Nature of the assay: Cholinergic receptor muscarinic 1 (CHRM1) small molecule agonists, cell-based qHTS assay (AID 1963589). Further: nearly all actives have a fitted effect of over 35% in size. A digest of the protocol:
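qHTS, 15-point titration, 3 independent runs: compounds pin-transferred onto dye-loaded CHRM1-CHO cells (human M1), calcium fluorescence followed every second to detect agonism.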

Assay [15] can be described thus: cAMP Responsive Elements (CRE) small molecule agonists, cell-based qHTS assay (AID 1963590). A digest of the protocol:
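Quantitative HTS for CRE agonists: HEK 293T CRE-bla cells, overnight plating, 3 h compound incubation at 37 C/5% CO2, then 2 h room-temperature LiveBLAzer B/G FRET substrate loading.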

Assay [16] is described as follows: cAMP Responsive Elements (CRE) small molecule antagonists, cell-based qHTS assay (AID 1963591; active means well fitted inhibition curve with a large enough effect in the signal ratio in the repeat runs, not every such curve was filed as active; the % refers to the signal ratio). Summed up:
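Fluorescence intensity from cleaved LiveBLAzer B/G substrate (2 h, room temperature) quantified CRE-bla activity in HEK 293T cells exposed 3 h to compound with 0.25 uM final NKH477.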

The target in assay [17] is Beta-2 adrenergic receptor (Homo sapiens) (UniProt P07550). Nature of the assay: Adrenergic beta2 receptor (ADRB2) small molecule antagonists, cell-based qHTS assay (AID 1963592). Further: series mostly up to about 92 µM; nearly all actives have a fitted effect of over 50% in size. A digest of the protocol: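 Assay format: CHO-ADRB2 cells, 18-20hr seeding at 37C/5% CO2, then compound plus 1nM isoproterenol agonist mix for 0.5hr RT. Homogeneous time-resolved fluorescence cAMP detection after 1hr, expressed as 665/615 nm ratio.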

Assay [18] concerns the target D(2) dopamine receptor (Homo sapiens) (UniProt P14416). Nature of the assay: Dopamine D2 receptor (DRD2) small molecule agonists, cell-based qHTS assay (AID 1963594). Further: nearly all actives have a fitted effect of over 35% in size. A digest of the protocol:
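cAMP accumulation in DRD2-HEK293 cells measured by HTRF after 1 h detection; compounds added 10 min before NKH477 (200nM […]) forskolin-analogue stimulation, 30 min at room temperature, with Ro20-1724 present at 0.1 mM final.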

Assay [19] has the same target. Nature of the assay: Dopamine D2 receptor (DRD2) small molecule antagonists, cell-based qHTS assay (AID 1963595; active means well fitted inhibition curve with a large enough effect in the signal ratio in the repeat runs, with a control signal flat; the % refers to the signal ratio). Summed up:
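Antagonist mode in DRD2-HEK293 cells: after compound addition with 0.1 mM Ro20-1724, cells received quinpirole (12 nM) and NKH477 (200 nM) for 30 min at room temperature; HTRF cAMP read after 1 h detection.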

Assay [20] is described as follows: p53 small molecule agonists, cell-based qHTS assay with rat liver microsomes: qHTS cell viability counter screen (AID 1963580). Further: nearly all actives have a fitted effect of over 45% in size. Summed up: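 Rat liver microsome (0.5 mg/mL final) and NADPH (0.5 mg/mL final) co-incubation with compounds for 16 h at 37 C on HCT-116 p53RE-bla cells; cytotoxicity taken from intracellular ATP luminescence.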

Each structure is given as a SMILES string. Values joined by “and” are separate entries in the source; they are usually repeats but may differ in a detail not shown here. Equal values may be shown once. Inconclusive results are not listed. Where a structure was tested more than once in an assay, its records may differ in their call. Active and inactive are the calls of the source. Unless noted, the call rests on the fitted dose curve.

Sequence of Gonadotropin-releasing hormone receptor (Homo sapiens) (P30968 whole entry, looked up): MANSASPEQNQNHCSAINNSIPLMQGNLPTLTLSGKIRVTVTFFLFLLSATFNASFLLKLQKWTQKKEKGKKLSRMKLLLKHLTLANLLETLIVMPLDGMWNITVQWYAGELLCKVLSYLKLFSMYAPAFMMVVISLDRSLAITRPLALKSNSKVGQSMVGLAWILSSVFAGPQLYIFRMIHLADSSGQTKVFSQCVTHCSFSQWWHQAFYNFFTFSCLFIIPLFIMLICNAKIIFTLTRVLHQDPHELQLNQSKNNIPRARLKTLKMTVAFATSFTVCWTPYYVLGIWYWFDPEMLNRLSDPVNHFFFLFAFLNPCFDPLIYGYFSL
Sequence of KiSS-1 receptor (Homo sapiens) (Q969F8 whole entry, looked up): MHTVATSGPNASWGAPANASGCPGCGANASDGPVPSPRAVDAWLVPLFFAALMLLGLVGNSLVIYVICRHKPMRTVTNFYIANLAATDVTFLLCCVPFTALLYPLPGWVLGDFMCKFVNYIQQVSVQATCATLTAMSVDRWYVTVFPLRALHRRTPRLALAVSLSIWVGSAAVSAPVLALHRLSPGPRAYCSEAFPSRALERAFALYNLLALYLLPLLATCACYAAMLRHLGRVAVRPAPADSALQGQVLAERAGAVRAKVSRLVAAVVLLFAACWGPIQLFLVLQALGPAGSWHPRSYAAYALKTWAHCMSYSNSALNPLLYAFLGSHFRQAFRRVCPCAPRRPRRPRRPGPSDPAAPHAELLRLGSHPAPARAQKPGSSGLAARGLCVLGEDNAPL
Sequence of Muscarinic acetylcholine receptor M1 (Homo sapiens) (P11229 whole entry, looked up): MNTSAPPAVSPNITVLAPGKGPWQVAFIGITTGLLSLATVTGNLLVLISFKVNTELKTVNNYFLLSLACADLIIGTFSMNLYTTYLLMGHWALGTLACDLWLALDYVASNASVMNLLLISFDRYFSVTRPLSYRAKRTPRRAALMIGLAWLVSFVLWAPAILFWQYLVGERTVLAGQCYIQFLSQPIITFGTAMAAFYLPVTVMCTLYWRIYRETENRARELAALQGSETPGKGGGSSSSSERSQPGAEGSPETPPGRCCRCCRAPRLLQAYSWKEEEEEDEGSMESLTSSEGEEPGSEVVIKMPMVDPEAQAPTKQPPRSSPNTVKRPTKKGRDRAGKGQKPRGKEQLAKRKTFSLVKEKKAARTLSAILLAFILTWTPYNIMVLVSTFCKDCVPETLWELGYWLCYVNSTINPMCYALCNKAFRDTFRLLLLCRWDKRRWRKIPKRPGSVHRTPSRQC
Sequence of 5-hydroxytryptamine receptor 2A (Homo sapiens) (P28223 whole entry, looked up): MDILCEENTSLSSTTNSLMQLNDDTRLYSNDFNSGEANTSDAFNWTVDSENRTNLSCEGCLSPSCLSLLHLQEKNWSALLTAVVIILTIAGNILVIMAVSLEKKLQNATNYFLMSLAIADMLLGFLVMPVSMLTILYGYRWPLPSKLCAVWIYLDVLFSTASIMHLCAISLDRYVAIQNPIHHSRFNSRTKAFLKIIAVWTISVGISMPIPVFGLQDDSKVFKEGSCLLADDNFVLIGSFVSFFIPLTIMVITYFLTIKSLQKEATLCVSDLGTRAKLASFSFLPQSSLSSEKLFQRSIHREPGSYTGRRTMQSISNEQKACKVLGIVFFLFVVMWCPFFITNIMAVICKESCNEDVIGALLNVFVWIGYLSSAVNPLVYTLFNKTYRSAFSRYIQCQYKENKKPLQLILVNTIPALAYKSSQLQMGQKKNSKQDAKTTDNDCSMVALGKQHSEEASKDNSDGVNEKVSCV
Sequence of Beta-2 adrenergic receptor (Homo sapiens) (P07550 whole entry, looked up): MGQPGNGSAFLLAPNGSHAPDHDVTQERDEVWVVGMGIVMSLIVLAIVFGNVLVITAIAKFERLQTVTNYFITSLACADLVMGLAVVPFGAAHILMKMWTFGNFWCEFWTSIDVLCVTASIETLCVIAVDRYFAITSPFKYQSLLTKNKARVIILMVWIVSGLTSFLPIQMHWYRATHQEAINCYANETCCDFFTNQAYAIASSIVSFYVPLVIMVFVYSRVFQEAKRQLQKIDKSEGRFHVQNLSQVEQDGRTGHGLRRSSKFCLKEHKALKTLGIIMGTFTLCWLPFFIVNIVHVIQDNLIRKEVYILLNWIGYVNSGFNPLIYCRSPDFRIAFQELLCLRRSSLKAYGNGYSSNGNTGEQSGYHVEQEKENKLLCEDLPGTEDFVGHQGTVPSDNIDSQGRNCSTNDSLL
Sequence of D(2) dopamine receptor (Homo sapiens) (P14416 whole entry, looked up): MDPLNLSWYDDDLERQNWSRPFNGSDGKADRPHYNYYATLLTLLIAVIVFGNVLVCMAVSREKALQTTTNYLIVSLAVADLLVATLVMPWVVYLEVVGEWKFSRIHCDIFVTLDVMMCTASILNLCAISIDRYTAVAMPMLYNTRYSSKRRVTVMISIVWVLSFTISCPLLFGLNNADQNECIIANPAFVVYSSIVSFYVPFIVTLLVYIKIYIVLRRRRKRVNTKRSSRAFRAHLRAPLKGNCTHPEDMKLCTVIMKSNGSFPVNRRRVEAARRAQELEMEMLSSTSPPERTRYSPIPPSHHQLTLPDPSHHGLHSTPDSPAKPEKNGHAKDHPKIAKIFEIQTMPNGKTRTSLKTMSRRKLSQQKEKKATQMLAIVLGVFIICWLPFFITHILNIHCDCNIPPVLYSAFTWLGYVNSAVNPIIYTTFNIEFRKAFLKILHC

Regarding `CCCCCCCCn1cc[n+](C)c1`, the Potency entry in assay [1], in assay [2], in assay [3], in assay [4], in assay [5] and in [6] was “inactive” each time. Also, the Potency entry in assay [7], in assay [8], in [9], in [10], in [11] and in [12] was “inactive” each time. For the same compound, the Potency entry in [14], in [15], in assay [16], in [17], in [18] and in [19] was “inactive” each time. The Potency in assay [13] was 9.41 µM (active) and 3.78 µM (active) and inactive.

As to `CCOC(=O)c1ccccc1S(=O)(=O)NC(=O)Nc1nc(Cl)cc(OC)n1`, the Potency result in [1], in [2], in assay [3], in assay [4], in [5] and in assay [6] was “inactive” throughout. In addition, the Potency result in [7], in [8], in [20], in [10], in [11] and in assay [12] was “inactive” in each case. For the same compound, the Potency entry in assay [13], in assay [15], in assay [17], in assay [18] and in assay [19] was “inactive” throughout.

In the case of `ClCC(Cl)(Cl)Cl`, the Potency result in [1], in assay [2], in [3], in assay [4], in assay [5] and in assay [6] was “inactive” in each case. Further, the Potency result in assay [7], in assay [8], in [9], in assay [10], in assay [11] and in assay [12] was “inactive” each time. The Potency entry in assay [13], in [14], in assay [15], in [16], in assay [17] and in assay [18] was “inactive” throughout. In addition, in assay [19], the Potency entry is “inactive”.

As to `CC(C)OS(C)(=O)=O`, the Potency result in assay [1], in assay [2], in assay [3], in assay [4], in [5] and in assay [6] was “inactive” throughout. Besides, the Potency result in [7], in [8], in assay [20], in [10], in assay [11] and in assay [12] was “inactive” throughout. Moreover, the Potency entry in assay [13], in assay [15], in assay [16], in assay [17] and in assay [18] was “inactive” in each case.

With `Fc1cc(Br)ccc1CBr`, the Potency entry in [1], in assay [2], in assay [3], in assay [4], in assay [5] and in assay [6] was “inactive” in each case. In addition, the Potency entry in [7], in assay [8], in [9], in assay [10], in assay [11] and in assay [12] was “inactive” throughout. The Potency entry in assay [13], in [14], in assay [15], in assay [16], in assay [17] and in [18] was “inactive” in each case. Also, the Potency entry in assay [19] was “inactive”.

On to `COC(=O)c1sccc1S(=O)(=O)NC(=O)Nc1nc(C)nc(OC)n1`, for which the Potency entry in [1], in assay [2], in [3], in assay [4], in assay [5] and in assay [6] was “inactive” each time. The Potency result in assay [7], in assay [8], in assay [9], in assay [10], in assay [11] and in [12] was “inactive” in each case. Further, the Potency result in assay [13], in assay [14], in assay [15], in assay [16], in assay [17] and in assay [18] was “inactive” throughout. The Potency entry in assay [19] is “inactive”.

For the compound `CC(C(=O)c1ccccc1)N(C)C` (configuration not stated), the Potency result in assay [1], in [2], in [3], in assay [4], in assay [5] and in assay [6] was “inactive” in each case. Besides, the Potency entry in assay [7], in assay [8], in assay [20], in assay [10], in assay [12] and in assay [13] was “inactive” in each case. In addition, the Potency entry in assay [14], in assay [15], in [16], in assay [17] and in assay [18] was “inactive” in each case.

These data come from PubChem BioAssay (Tox21).
